From PubChem BioAssay (NCATS)
Results filed as inconclusive are left out. Entries that show only a call come without a potency. The source made the active and inactive calls. The call rests on the fitted dose curve; in most records, active means well fitted curve in the direction sought with a large enough effect; inconclusive means small, poorly fitted or top-dose-only effect, or another doubt; inactive means no such curve, though single readings can be large; an effect the other way counts as inactive or inconclusive.

Columns and labels:
[1] = HEK-293 Cancer Cell Toxicity qHTS against the NCATS CANVASS Library (AID 1347355); further: nearly all actives have a fitted effect of over 65% in size; further: potency means the concentration at half of the fitted maximal effect; on outcome: series mostly up to about 46 µM
Method in brief: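 Luminescent ATP read-out (CellTiter-Glo, 15min at room temperature) measures survival after cells face an 11-point compound series for 72 hours at 37 degrees C/5% CO2.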

[2] = HPAF-II 24hr Apoptosis Induction qHTS against the NCATS CANVASS Library (AID 1347356)
Method in brief: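 Luminescent caspase-3/7 signal (DEVD substrate, Caspase-Glo) served as read-out, taken 15 min after reagent addition to HPAF-II cells exposed 24 h to compounds.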

[3] = HEK293 18hr Apoptosis Induction qHTS against the NCATS CANVASS Library (AID 1347357); further: potency means the concentration at half of the fitted maximal effect
Method in brief: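 HEK293 cells (500 per well, DMEM with 10% FBS) were treated with natural products, incubated 18 hours at 37 degrees C, then caspase-3/7 activity was read by Caspase-Glo luminescence after 15 min at room temperature.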

[4] = HEK293 24hr Apoptosis Induction qHTS against the NCATS CANVASS Library (AID 1347359)
Method in brief: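 HEK293 cells (500/well, DMEM + 10% FBS) were exposed to compounds in an 11-point series for 24 hours at 37 degrees C, then caspase-3/7 activity was read by Caspase-Glo DEVD luciferase luminescence after 15 min.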

[5] = test system: NAD(P)H diaphorase (Clostridium kluyveri); test: Diaphorse counterscreen qHTS: Assay Interference Panel against the NCATS CANVASS Library (AID 1347362)
Method in brief: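 Clostridium kluyveri diaphorase in PBS with 0.01% Tween-20 was preincubated 15 min at room temperature in the dark with compounds (11-point series). Resorufin fluorescence (ex 525/20, em 598/25) was read 5 min after adding resazurin/NADH.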

[6] = SDT Cancer Cell Toxicity qHTS against the NCATS CANVASS Library (AID 1347365); further: nearly all actives have a fitted effect of over 60% in size; further: potency means the concentration at half of the fitted maximal effect
Method in brief: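 qHTS, SDT dog glioma line, 500 cells/well; cpds 11 pts; 72 hr, 37C, 5% CO2; CellTiterGlo ATP luminescence.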

[7] = qHTS for ATAD5 Agonist screened against the NCATS CANVASS Library (AID 1347367);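 further: luciferase reporter driven by ATAD5 which rises upon DNA damage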
Method in brief: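 HEK293T cells stably carrying an ATAD5-controlled luciferase reporter (2000 cells/well) attached for 5 hr, then received compounds in an 11-point series for 16hr at 37C. Luminescence was read after a 30 min room-temperature reagent step.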

[8] = MCF7 Cancer Cell Toxicity qHTS against the NCATS CANVASS Library (AID 1347369); further: potency means the concentration at half of the fitted maximal effect
Method in brief: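 MCF7, 500 cells/well; cpds 11-pt qHTS; 72 hr, 37C/5% CO2; CellTiterGlo ATP luminescence.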

[9] = qHTS for ATAD5 Antagonist screened against the NCATS CANVASS Library (AID 1347370); further: nearly all actives have a fitted effect of over 65% in size; further: potency means the concentration at half of the fitted maximal effect
Method in brief: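 HEK293T cells with stably integrated ATAD5-luciferase reporter, 2000/well, 5 h attachment; compounds plus 10 µM 5-fluorouridine, 16 h at 37 °C. Luciferase luminescence read, with CellTiter-Fluor viability read first.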

[10] = J3T Cancer Cell Toxicity qHTS against the NCATS CANVASS Library (AID 1347371); further: potency means the concentration at half of the fitted maximal effect
Method in brief: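 Cells plated at 500 per well, compounds pin-transferred, plates incubated 72 hr at 37C, then CellTiterGlo added and luminescence read to measure ATP content.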

[11] = biological target: Nuclear receptor subfamily 1 group I member 3 (Homo sapiens) (UniProt Q14994); test: qHTS for Constitutive Androstane Receptor (CAR) Agonist screened against the NCATS CANVASS Library (AID 1347373);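 further: every well also contained 1.5 µM PK11195 alongside the test compound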
Sequence of Nuclear receptor subfamily 1 group I member 3 (Homo sapiens) (Q14994 whole entry, looked up): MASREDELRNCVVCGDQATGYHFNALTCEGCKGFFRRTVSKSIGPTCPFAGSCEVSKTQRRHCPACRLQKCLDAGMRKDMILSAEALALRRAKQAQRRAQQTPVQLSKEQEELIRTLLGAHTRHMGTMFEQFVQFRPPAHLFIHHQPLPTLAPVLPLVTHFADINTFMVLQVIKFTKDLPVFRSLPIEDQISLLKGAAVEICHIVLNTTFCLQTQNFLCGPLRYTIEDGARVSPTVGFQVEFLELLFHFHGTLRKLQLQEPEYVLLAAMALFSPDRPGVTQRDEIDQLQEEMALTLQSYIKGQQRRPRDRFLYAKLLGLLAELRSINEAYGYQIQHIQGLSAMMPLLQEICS
Method in brief: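 HepG2-hCAR-CYP2B6 cells, 2500/well, attached 4hr; cpd + PK11195 1.5uM final; 24hr 37C 5% CO2. CellTiter-Fluor viability read, then ONE-Glo luminescence for CAR activation.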

[12] = qHTS for H2AX Agonists against the NCATS CANVASS Library (AID 1347378); further: potency means the concentration at half of the fitted maximal effect
Method in brief: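 CHO-K1 cells were plated overnight at 37C, then exposed to compounds (concentration series, 0.76% DMSO final) for 3 hr at 37C. Lysates received Eu-cryptate anti-pH2AX (S139) and d2 anti-H2AX antibodies; after 24 hr at room temperature, TR-FRET 665/620 nm ratio was read.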

[13] = qHTS for Inflammasome Signaling Inhibitors: IL-1-beta AlphaLISA screen against the NCATS CANVASS Library (AID 1347379);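 further: human THP-1 cells primed with LPS then triggered with ATP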
Method in brief: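 THP-1 cells pretreated 1 hr with compound (up to 57.5 uM final), then stimulated with LPS (250 ng/mL final) and ATP (1.25 mM final). Secreted IL-1B measured by AlphaLISA after 16 hr; glyburide as positive control.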

[14] = qHTS assay for small molecule disruptors of mitochondrial membrane potential screened against the NCATS CANVASS Library (AID 1347389); further: nearly all actives have a fitted effect of over 60% in size; further: potency means the concentration at half of the fitted maximal effect
Method in brief: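 HepG2, 2,000 cells/well, attached overnight; compound 1 hr, 37C, 5% CO2; Mito-MPS dye 30 min, 37C; fluorescence 535 nm (monomer) and 590 nm (aggregate); decreased 590/535 ratio = depolarization.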

[15] = qHTS for activators of dead-cell proteases activity screened against the NCATS CANVASS Library (AID 1347392);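 further: luminescence from protease leaking out of membrane-damaged cells cleaving impermeant substrate; rising signal means more cytotoxicity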; further: potency means the concentration at half of the fitted maximal effect
Method in brief: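 HepG2 cells (2000/well) attached 18 h at 37C, then exposed 5 h to compounds (11-point qHTS). Dead-cell protease activity read as luminescence from cell-impermeant AAF-aminoluciferin substrate after 15 min at room temperature.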

[16] = qHTS for Hypoxia signaling pathway (HIF-1) agonists against the NCATS CANVASS Library (AID 1347375)
Method in brief: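 ME-180 HRE-bla reporter cells; 2,000/well, 0.5% dialyzed FBS; cpd added after 5 h, 17 h 37C/5% CO2; CCF4-AM 2 h RT; FRET 460/530 nm; CellTiter-Glo viability same wells, 30 min.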

[17] = HPAF-II 12hr Apoptosis Induction qHTS against the NCATS CANVASS Library (AID 1347358)
Method in brief: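 500 HPAF-II cells/well; cmpds 11-pt; 12 hr, 37 degrees C/5% CO2; Caspase-Glo 3/7 added, 15 min RT dark; luminescence read. Doxorubicin titration as control.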

[18] = HPAF-II 18hr Apoptosis Induction qHTS against the NCATS CANVASS Library (AID 1347360)
Method in brief: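 HPAF-II cells (500/well, DMEM + 10% FBS) were exposed to compounds for 18 hours at 37 degrees C. Caspase-3/7 activity was then read by Caspase-Glo 3/7 luminescence after 15 min at room temperature.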

[19] = qHTS for Activators of p53 Stress Response Pathway screened against the NCATS CANVASS Library (AID 1347388)
Method in brief: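 p53RE-bla HCT-116 cells (4000/well) were plated 5 h at 37C, exposed to compounds for 16 h at 37C over an 11-point concentration series, then loaded with CCF4 for 2 h at room temperature; 460/530 nm emission ratio read.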

[20] = qHTS for inhibitors of Wild type Zika virus screened against the NCATS CANVASS Library (AID 1347396);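 further: ATP luminescence of surviving cells so rescue from viral cell killing; series mostly up to about 46 µM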
Method in brief: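 Protection against wild-type Zika cytopathic effect is measured in African green monkey Vero 766 cells exposed to an 11-point compound series. Surviving cells are quantified by CellTiter Glo luminescence after 72 h.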

| SMILES | Potency [1] | outcome [2] | Potency [3] | Potency [4] | Potency [5] | Potency [6] | Potency [7] | Potency [8] | Potency [9] | Potency [10] | Potency [11] | Potency [12] | Potency [13] | Potency [14] | Potency [15] | outcome [16] | Potency [17] | Potency [18] | Potency [19] | outcome [20] |
| --- | --- | --- | --- | --- | --- | --- | --- | --- | --- | --- | --- | --- | --- | --- | --- | --- | --- | --- | --- | --- |
| CO/C=C/C(=O)c1cc2cnc3c(N)cc(=NC(=O)C(C)C)c([nH]1)c23 | 0.166 µM (active) | inactive | inactive | inactive | inactive | 0.372 µM (active) | inactive | inactive | 0.741 µM (active) | 0.743 µM (active) | inactive | inactive | 0.968 µM (active) | 3.31 µM (active) | 23.4 µM (active) |  |  |  |  |  |
| C/C=C1/CN2C3CC1C1C=CC(=O)N4c5ccccc5[C@@]3(C[C@@H]2C2=C[C@H]3C5CC6N(CC[C@@]67c6ccccc6N(C2=O)[C@@H]37)C/C5=C/C)[C@H]14 (stereo partly specified) | 9.35 µM (active) |  | 26.4 µM (active) |  | inactive | 10.5 µM (active) | inactive | 16.5 µM (active) | 5.24 µM (active) | 20.9 µM (active) | inactive | 21.7 µM (active) | 12.2 µM (active) |  | inactive | inactive |  |  |  |  |
| C[C@@]12C[C@@H](C[C@@H]3C(=O)O[C@@H](c4ccoc4)[C@H](OC(=O)c4ccccc4)[C@@H]31)OC2=O | inactive | inactive | inactive | inactive | inactive | inactive | inactive | inactive | inactive | inactive | inactive | inactive | inactive | inactive | inactive | inactive | inactive | inactive | inactive | inactive |
| CCCc1c2c([nH]c(=O)c1C)C(=O)c1[nH]c(=O)c(C)c(CCC)c1C2=O | inactive | inactive | inactive | inactive |  |  | inactive | inactive | inactive | inactive | inactive |  | inactive |  | inactive | inactive | inactive | inactive | inactive | inactive |
| O=C1CC(c2ccc(O)cc2)Oc2cc(O)cc(O)c21 (stereo unspecified) | inactive | inactive | inactive | inactive | inactive | inactive | inactive | inactive | inactive | inactive | inactive | inactive | inactive |  | inactive |  | inactive | inactive | inactive | inactive |
| O=Cc1ccc2n1C[C@]1(OC2)O[C@H](CO)[C@@H](O)[C@@H]1O | inactive | inactive | inactive | inactive | inactive | inactive | inactive | inactive | inactive | inactive | inactive | inactive | inactive | inactive | inactive | inactive | inactive | inactive | inactive | inactive |
| Cc1cc(O)cc2c1C(=O)c1c(O)cc(O)cc1C2=O | inactive | inactive | inactive | inactive | inactive | inactive | inactive | inactive | inactive | inactive | inactive | inactive | inactive | inactive | inactive | inactive | inactive | inactive | inactive | inactive |
| CC1=C2CC[C@]3(C)[C@H](CC=C4[C@@H]5CC(C)(C)CC[C@@H]5C(=O)[C@H](O)[C@]43C)[C@@]2(C)C=C(O)C1=O |  | inactive | inactive | inactive | inactive | inactive | inactive | inactive |  | inactive | inactive | inactive | inactive |  | inactive | inactive | inactive | inactive | inactive | inactive |
| C/C(=C\[C@@H](C)CC/C=C/CC/C=C/C(=O)O)[C@@H](O)[C@H](C)C(=O)CCCC1CC(=O)NC(=O)C1 | inactive | inactive | inactive | inactive | inactive |  | inactive | inactive | inactive | inactive | inactive | inactive | inactive | inactive | inactive | inactive | inactive | inactive | inactive | inactive |
| Oc1ccc(C2Oc3cc(O)c4c(c3[C@@H]2c2cc(O)cc(O)c2)[C@H]2C(c3ccc(O)cc3)c3c(O)cc5c(c3[C@H]2C4c2ccc(O)cc2)[C@H](c2cc(O)cc(O)c2)C(c2ccc(O)cc2)O5)cc1 (stereo partly specified) | inactive | inactive | inactive | inactive | inactive | 9.35 µM (active) | inactive | inactive | inactive | inactive | inactive | inactive | inactive |  | inactive | inactive | inactive | inactive |  | inactive |
| COC(=O)c1cc2cc3c(c(O)c2c(=O)o1)OC1(CC3)CC2=C(O1)C(=O)c1c(O)c(OC)cc(OC)c1C2=O (stereo unspecified) |  | inactive | inactive | inactive |  |  | inactive |  | inactive | inactive | inactive |  |  | 3.31 µM (active) | inactive | inactive | inactive | inactive |  |  |
| C[C@@H]1CC[C@]2(C(=O)O)CC[C@]3(C)C(=C2[C@H]1C)CC[C@@H]1[C@@]2(C)CC[C@H](O)C(C)(C)[C@@H]2CC[C@]13C |  | inactive | inactive | inactive | inactive | inactive | inactive | inactive | inactive | inactive | inactive | 34.4 µM (active) |  | inactive | inactive | inactive | inactive | inactive | inactive | inactive |
| CC(CCC[C@]1(C)C(=O)C=C[C@@]23C[C@]4(C)O[C@@H](C[C@@H]4[C@H]2O)C31)C(=O)O (stereo partly specified) | inactive | inactive | inactive | inactive | inactive | inactive | inactive | inactive | inactive | inactive | inactive | inactive | inactive | inactive | inactive | inactive | inactive | inactive | inactive | inactive |
